Assay results from PubChem BioAssay AID1159580 (chemical genetic matrix, 2015).
Several values for one entry are separate records, joined by “and”; a condition that tells them apart may be missing. Equal values may be shown once. In all, about 5,500 compounds went through this assay and about 2,000 (36%) were called active. Inconclusive results (about 18%) are left out. Cut-off read from the data, not from the text of the source: active = normalized growth mostly below about 0.91 (no sharp cut-off); inconclusive = no clear call, values can overlap the other calls; inactive = mostly above about 0.92. The list shows a part of the results.

Test: chemical genetic growth profiling, strain panel (AID 1159580);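 note: tested at 20 µM; growth read once vehicle control cultures reached saturation at 30 °C; 1 = growth at the plate median or of vehicle wells; lower values mean less growth of the strain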
Details: S. cerevisiae deletion strains, growth OD

Measured: normalized growth

Nc1ccccc1C(=O)CC(N)C(=O)O (stereo not drawn)
inactive: locus YAL021C, strain ccr4, active compounds read low 1.01 | locus YAL026C, strain drs2, active compounds read low 1.01 | locus YAL030W, strain snc1, active compounds read low 0.992 | locus YBL061C, strain skt5, active compounds read low 1 | locus YBR009C, strain hhf1, active compounds read low 1.01 | locus YBR021W, strain FUR4, active compounds read low 1.06 | locus YBR023C, strain chs3, active compounds read low 1 | locus YBR171W, strain sec66, active compounds read low 0.99 | locus YBR229C, strain ROT2, active compounds read low 1.01 | locus YBR231C, strain swc5, active compounds read low 0.97 | locus YBR279W, strain paf1, active compounds read low 1.01 | locus YCL011C, strain gbp2, active compounds read low 1.01 | locus YCL016C, strain dcc1, active compounds read low 1 | locus YCL029C, strain bik1, active compounds read low 0.968 | locus YCL069W, strain vba3, active compounds read low 1.01 | locus YCR088W, strain abp1, active compounds read low 0.989 | locus YDL005C, strain med2, active compounds read low 0.989 | locus YDL035C, strain GPR1, active compounds read low 1.01 | locus YDL040C, strain nat1, active compounds read low 0.989 | locus YDL074C, strain BRE1, active compounds read low 0.968 | locus YDL101C, strain DUN1, active compounds read low 0.995 | locus YDL134C, strain PPH21, active compounds read low 1.07 | locus YDL185W, strain tfp1, active compounds read low 0.947 | locus YDL192W, strain arf1, active compounds read low 0.984 | locus YDR001C, strain nth1, active compounds read low 0.99 | locus YDR069C, strain doa4, active compounds read low 0.984 | locus YDR101C, strain arx1, active compounds read low 0.956 | locus YDR137W, strain rgp1, active compounds read low 0.998 | locus YDR150W, strain NUM1, active compounds read low 0.997 | locus YDR159W, strain sac3, active compounds read low 0.981 | locus YDR162C, strain NBP2, active compounds read low 1.01 | locus YDR195W, strain ref2 0.94 | locus YDR297W, strain sur2, active compounds read low 0.994 | locus YDR318W, strain mcm21, active compounds read low 1.01 | locus YDR334W, strain swr1, active compounds read low 0.99 | locus YDR335W, strain msn5, active compounds read low 1 | locus YDR388W, active compounds read low 0.994 | locus YDR392W, strain spt3, active compounds read low 0.907 | locus YDR502C, strain sam2, active compounds read low 1 | locus YEL003W, strain gim4, active compounds read low 1.01 | locus YEL037C, strain rad23, active compounds read low 1 | locus YEL061C, strain CIN8 (second series), active compounds read low 0.992 | locus YEL061C, strain CIN8, active compounds read low 1 | locus YER015W, strain faa2, active compounds read low 1.01 | locus YER016W, strain bim1, active compounds read low 0.996 | locus YER110C, active compounds read low 0.975 | locus YER111C, strain swi4, active compounds read low 0.998 | locus YER155C, strain BEM2 (second series), active compounds read low 0.939 | locus YER155C, strain BEM2, active compounds read low 0.997 | locus YER167W, strain BCK2, active compounds read low 1.01 | locus YFR010W, strain ubp6, active compounds read low 1.01 | locus YGL078C, strain dbp3, active compounds read low 0.989 | locus YGL086W, strain mad1, active compounds read low 0.954 | locus YGL167C, strain pmr1, active compounds read low 0.997 | locus YGL173C, strain kem1, active compounds read low 1 | locus YGL227W, strain vid30, active compounds read low 0.996 | locus YGL240W, strain doc1, active compounds read low 0.941 | locus YGL248W, strain PDE1, active compounds read low 1.01 | locus YGL253W, strain hxk2, active compounds read low 1.03 | locus YGR078C, strain PAC10, active compounds read low 0.998 | locus YGR135W, strain pre9, active compounds read low 1 | locus YGR229C, strain SMI1, active compounds read low 1.01 | locus YGR252W, strain gcn5, active compounds read low 1.17 | locus YHR013C, strain ard1, active compounds read low 0.998 | locus YHR027C, strain rpn1, active compounds read low 0.984 | locus YHR030C, strain SLT2, active compounds read low 0.989 and 1.03 | locus YHR079C, strain IRE1 (second series), active compounds read low 0.992 | locus YHR079C, strain IRE1, active compounds read low 1.05 | locus YHR094C, strain hxt1, active compounds read low 0.995 | locus YHR129C, strain ARP1, active compounds read low 1.01 | locus YHR142W, strain chs7, active compounds read low 0.995 | locus YHR200W, strain rpn10, active compounds read low 0.995 | locus YIL066C, strain RNR3, active compounds read low 1 | locus YIL073C, strain SPO22, active compounds read low 0.986 | locus YIL125W, strain kgd1, active compounds read low 0.993 | locus YIR030C, strain dcg1, active compounds read low 0.997 | locus YJL092W, strain hpr5, active compounds read low 1.01 | locus YJL095W, strain BCK1 (second series), active compounds read low 0.993 | locus YJL095W, strain BCK1, active compounds read low 0.998 and 1.02 | locus YJL115W, strain asf1, active compounds read low 0.985 | locus YJL129C, strain trk1, active compounds read low 1.03 | locus YJL134W, strain LCB3, active compounds read low 0.991 | locus YJL154C, strain vps35, active compounds read low 0.991 | locus YJL164C, strain tpk1, active compounds read low 1.03 | locus YJL166W, strain qcr8, active compounds read low 0.991 | locus YJL168C, strain set2, active compounds read low 0.985 | locus YJL187C, strain SWE1 (second series), active compounds read low 0.992 | locus YJL187C, strain SWE1, active compounds read low 1.02 | locus YJR043C, strain POL32, active compounds read low 1.01 | locus YJR066W, strain TOR1, active compounds read low 0.952 | locus YJR075W, strain HOC1, active compounds read low 0.995 | locus YKL009W, strain mrt4, active compounds read low 0.964 | locus YKL068W, active compounds read low 0.975 | locus YKL085W, strain MDH1 (second series), active compounds read low 0.983 | locus YKL085W, strain MDH1, active compounds read low 0.983 | locus YKL160W, strain elf1, active compounds read low 1.02 | locus YKL190W, strain CNB1, active compounds read low 1.01 | locus YKR001C, strain vps1, active compounds read low 0.959 | locus YKR026C, strain gcn3, active compounds read low 0.992 | locus YKR091W, strain srl3, active compounds read low 0.991 | locus YLL001W, strain dnm1, active compounds read low 1 | locus YLL026W, active compounds read low 0.994 | locus YLL041C, strain sdh2, active compounds read low 0.998 | locus YLR027C, strain aat2, active compounds read low 1.01 | locus YLR039C, strain RIC1, active compounds read low 0.91 | locus YLR058C, strain SHM2, active compounds read low 1.01 | locus YLR102C, strain apc9, active compounds read low 0.984 | locus YLR113W, strain HOG1, active compounds read low 1.02 | locus YLR221C, strain rsa3, active compounds read low 0.987 | locus YLR258W, strain gsy2, active compounds read low 1.01 | locus YLR262C, strain YPT6 (second series), active compounds read low 1 | locus YLR262C, strain YPT6, active compounds read low 0.896 | locus YLR268W, strain sec22, active compounds read low 0.957 | locus YLR320W, strain mms22, active compounds read low 0.983 | locus YLR330W, strain CHS5, active compounds read low 0.989 | locus YLR342W, strain FKS1 (second series), active compounds read low 1.02 | locus YLR342W, strain FKS1, active compounds read low 0.992 | locus YLR357W, strain rsc2, active compounds read low 0.984 | locus YLR370C, strain arc18, active compounds read low 0.992 | locus YLR371W, strain rom2, active compounds read low 0.984 | locus YLR384C, strain iki3, active compounds read low 0.972 | locus YLR418C, strain cdc73, active compounds read low 1.06 | locus YML016C, strain PPZ1, active compounds read low 0.989 | locus YML032C, strain rad52, active compounds read low 1.02 | locus YML120C, strain ndi1, active compounds read low 1 | locus YML124C, strain tub3, active compounds read low 0.994 | locus YMR058W, strain fet3, active compounds read low 1 | locus YMR078C, strain ctf18, active compounds read low 0.98 | locus YMR125W, strain sto1, active compounds read low 1.02 | locus YMR129W, active compounds read low 1 | locus YMR205C, strain PFK2, active compounds read low 1.02 | locus YMR223W, strain ubp8, active compounds read low 0.995 | locus YMR231W, strain pep5, active compounds read low 0.996 | locus YMR263W, strain SAP30, active compounds read low 0.995 | locus YMR307W, strain GAS1, active compounds read low 1.16 | locus YNL067W, strain RPL9B, active compounds read low 0.998 | locus YNL071W, strain lat1, active compounds read low 1 | locus YNL153C, strain GIM3, active compounds read low 0.988 | locus YNL183C, strain NPR1, active compounds read low 0.965 | locus YNL209W, strain ssb2, active compounds read low 1 | locus YNL233W, strain BNI4, active compounds read low 0.993 | locus YNL248C, strain rpa49, active compounds read low 0.914 | locus YNL250W, strain rad50, active compounds read low 0.935 | locus YNL271C, strain bni1, active compounds read low 0.984 | locus YNL298W, strain CLA4, active compounds read low 0.991 | locus YNL307C, strain MCK1, active compounds read low 0.982 | locus YNL322C, strain KRE1 (second series), active compounds read low 1 | locus YNR049C, strain mso1, active compounds read low 1.02 | locus YNR052C, strain pop2, active compounds read low 1.02 | locus YOL006C, strain TOP1, active compounds read low 0.831 | locus YOL012C, strain htz1 0.879 | locus YOL147C, strain pex11, active compounds read low 0.991 | locus YOR001W, strain rrp6, active compounds read low 0.972 | locus YOR061W, strain CKA2, active compounds read low 0.992 | locus YOR069W, strain VPS5, active compounds read low 0.993 | locus YOR070C, strain gyp1, active compounds read low 1 | locus YOR080W, strain dia2, active compounds read low 1 | locus YOR083W, strain WHI5, active compounds read low 1.02 | locus YOR106W, strain vam3, active compounds read low 1.02 | locus YOR136W, strain idh2, active compounds read low 0.972 | locus YOR144C, strain elg1, active compounds read low 0.996 | locus YOR184W, strain ser1, active compounds read low 0.978 | locus YOR231W, strain MKK1, active compounds read low 1.04 | locus YOR265W, strain rbl2, active compounds read low 1 | locus YOR270C, strain vph1, active compounds read low 1.04 | locus YOR290C, strain snf2, active compounds read low 0.994 | locus YOR316C, strain cot1, active compounds read low 0.994 | locus YPL051W, strain arl3, active compounds read low 1 | locus YPL078C, strain atp4, active compounds read low 1.01 | locus YPL106C, strain sse1, active compounds read low 0.966 | locus YPL240C, strain hsp82, active compounds read low 0.992 | locus YPL241C, strain CIN2, active compounds read low 1.01 | locus YPL256C, strain CLN2, active compounds read low 1.04 | locus YPR119W, strain clb2, active compounds read low 0.985 | locus YPR141C, strain kar3, active compounds read low 0.992 | locus YPR163C, strain tif3, active compounds read low 0.986 | locus YPR167C, strain met16, active compounds read low 0.996 | strain wtn01, active compounds read low 0.94
